Test results reported in PMC12864922, “TDP-43 directly inhibits mRNA accumulation in neurites through modulation of mRNA stability”.
Whole data set: some 9,900 sequences, median “r (bound/input frequency ratio)” near 0.7, cut for the highest 2% near 6.5. For the sample, the highest values were picked, then their nearest neighbours and some sequences at random.

B1: ENSMUSG00000058297.31|Spock2|65:69;73:86;95:106;120:126;135:144;150:175 (ssRNA)
RNA: GGGAGUUCUACAGUCCGACGAUCGCUUCGAUAUCCGCAUGCUAACUUAGCAAAUGGAUCCGGAAGUCAGUGCGGAGGACCCUGGCUCCAGUGGGGGAGGACUGGGGACACACGCUACACACAUACACACAUAUGAGAACACACACAUACAUGUGAGAUGUGACACACACAUGUGAGAACACACAUACUGAGAACACACACACACACACACACACACACAUGUGAGUCACCCAAAGGUCCCUAUGUUAUUGAUUUUCAAAUGCACACUUUCACACACAAGGAUACACUAACAGACCAAAAUCAACUCUUGCGGUCGCACUAGUGUGGAAUUCUCGGGUGUCAAGG
B2: ENSMUSG00000031028.17|Tub|206:210 (ssRNA)
RNA: GGGAGUUCUACAGUCCGACGAUCGCUUCGAUAUCCGCAUGCUACUCUGUCCAGCUUUGACAGCAAGCUGGCCUGCGAGUAGAGGCCCCCCACUGCCUUUAGGUGGCCCAGUCCGGAGUGGAGCUUGCCUGCCUGCCAAGACAGCCCUGCCUACCCUCUGUUCAUAGGCCCUCUAUGGGCUUUCUGGCCUUACCAACCAGAGACUGGCUGCUCUGCCUCUGCUGCUGAAGCAGGGGGGACAGCAAAUGGCAUACACAGGAGAAGAAUAUUUCUGUGCCCCAAGGUCAACACACAUGCCCAGUCCCUCUUGCGGUCGCACUAGUGUGGAAUUCUCGGGUGUCAAGG
B3: ENSMUSG00000031028.285|Tub (ssRNA)
RNA: GGGAGUUCUACAGUCCGACGAUCGCUUCGAUAUCCGCAUGCUAUGCAGGUAAGGAGGCUGGAUUGAUGUAAAUGGAAGUAGUACUUUAAGAAAGCUCUAGAUUUCCCAGGUUGGACACUCGACGAAAGGCACACCUGCUGCAGCAGGUUCUGACACACCUGAGCCAUACAUUGCCAUCAGAGAACCCUCAGCGAGGUAGCCUUUGUUUACAGUCUAGUUUCUAGAGGGCAGUAGGACUUCCAUGCUGGGGCUGGCCUAUCUCCUGAUGAAAGAUUACAGUGCCAUCUCCUUCCCAUAGUUCUGCUCUUGCGGUCGCACUAGUGUGGAAUUCUCGGGUGUCAAGG
B4: ENSMUSG00000061578.738|Ksr2 (ssRNA)
RNA: GGGAGUUCUACAGUCCGACGAUCGCUUCGAUAUCCGCAUGCUAUUGUCUAAGGCUGUGGGUUUUAAAUACCUGCUGCAGGCCUCCCAUCUCUGGCUCUUUGUUUCCACUCUGGCCCAAGUUUGAGUCUCCAUAUGGGCCCUUCCUGUCCUCAUGCCCUGCCUGUCUUCAUUCCACCCAUCCACCCUCCUAAGGAUUGGUCUUGUUCCGAGAGUGAUCCUGGUAACGCCAAGCCUCCCUCUGCCCCUGUGUUGGCUUCUGUGACGGACUACCACACACCAAGAGGUUUUUCACAGUGAAGAUGUCUCUUGCGGUCGCACUAGUGUGGAAUUCUCGGGUGUCAAGG
B5: ENSMUSG00000061578.1348|Ksr2 (ssRNA)
RNA: GGGAGUUCUACAGUCCGACGAUCGCUUCGAUAUCCGCAUGCUACUCUUCCUCCUGUCCCACAGCCCCCAGGUCAGAGCCAAGCGCAUCAUCUGCAGCACACAUGUCUGUCUCCACAGGCAAGCAACCUUGCCAAGGCAGGCCAGACAGGACAGCCCAGCUUCCCACUCCAGACAUGUUGUUCUUACAUCUCUGACCCAGUGAUCUUUCUAGGGGUCUGUCACAUGUCCCAACAGGUGGACAGCUCUCCAAGUCACCAACCUGAGGAAAAUAUCCCUCCUUGUAAAAAGGCUUUCUCUUUGUAACUCUUGCGGUCGCACUAGUGUGGAAUUCUCGGGUGUCAAGG
B6: ENSMUSG00000029028.239|Lrrc47 (ssRNA)
RNA: GGGAGUUCUACAGUCCGACGAUCGCUUCGAUAUCCGCAUGCUAGUGCGAGAGCCGUUAGCUGUCAGAACUAGUGAAGCUCCAGGCUCCUCGUGGCAGACCCUGGACAACGCUGGUAGCUGUUCUCCAUGAGACACGGCUGCUCACAGGUCCCUUUGAGUGGCUGUGGCAAGUACUCACCUACUAAGUGUUUAGGGUGGAGCUAUCCUGUGCUCACCCUGUCUCCCCCCAGUUCCUGCUGUUCCCUCCAGCCCAGCCCAGCCCAGGUGUGAGAUUCAUUGAGAUUUUUGAAACUGUUUUUACAGCUCUUGCGGUCGCACUAGUGUGGAAUUCUCGGGUGUCAAGG
B7: ENSMUSG00000029028.154|Lrrc47 (ssRNA)
RNA: GGGAGUUCUACAGUCCGACGAUCGCUUCGAUAUCCGCAUGCUAGCUUGUUUCCAGGCACCGUGCUGCCGCCAUGCUCCCAGGGCAGCAUCUGCCUUCCACGGCUGUGCUUGGAACUGUAGUGCUGGUCGUUGUUGGCACAUCUGCGCCUUGGCCAAGGAAGUUAUCUAUGUCCGUGUAGUCCUUUGUAGUCAGACAGAUGCUUCGUGGACUGUGCCUCACACAUGGCCCUGCAGGCUCCAUGUCAGCGUGUCCCACUAUUCAUGUCCCAUCUCUGUGCAUCCUGACUGCGCACAUCCCAUCUCCUCUUGCGGUCGCACUAGUGUGGAAUUCUCGGGUGUCAAGG
B8: ENSMUSG00000061578.113|Ksr2|98:102;184:189;252:256 (ssRNA)
RNA: GGGAGUUCUACAGUCCGACGAUCGCUUCGAUAUCCGCAUGCUACUCCCAUUUUGUAAGAACACUGUUCUAACUCACCUCAUGCCCACGCUACCCUGGGCAACUGGAGAACACCAUAGCGUUUCAGCUGAUGUGACAUUUGCACACACCUUUACCAGUUCACCAUCAUUCAUGGCUUCCCCCAAAGUCCCGAGUCCUGAGAACCGGGGCUGUGGCAAGAGAGUUCUGCACACAUCUCUCUGUGGGGCUAGCAAUGCCGGGGUUAAGUUCUCCCUCGGUGAUGGAGACGGUCCUGGCAUACCAUGCUCUUGCGGUCGCACUAGUGUGGAAUUCUCGGGUGUCAAGG
B9: ENSMUSG00000034801.54|Sos2 (ssRNA)
RNA: GGGAGUUCUACAGUCCGACGAUCGCUUCGAUAUCCGCAUGCUAUCAAUGACCUUGGCCAUAUGUAGUCAUUGACACUGGAAUAGUAUUUGUAAAGGUUUUUAAUUUAUUCAAAAAGACAUAGUAUUUUAGUACUUUUUACAGAAAUGCUACUGAUUAAAUAAGCUCUUAAGAAUUAGUAAACUUGUUGGAUGGCAGUGGCCCACAGCUGUAAUCCCAGCACCCUGGUUGCAGGGGCAGGUGGGCUUCAGGGUUUGAGAGCAGCCUGGUCUACAGAGCAAGUCCCAGGACAGCCAGGGCUACACCUCUUGCGGUCGCACUAGUGUGGAAUUCUCGGGUGUCAAGG
B10: ENSMUSG00000090935.235|Synj2bp (ssRNA)
RNA: GGGAGUUCUACAGUCCGACGAUCGCUUCGAUAUCCGCAUGCUAGGGGACUAGGGGAUCAUAUUCCCUCAUAUAUAAUCAAGACUCAUAUUGAAAAAUGAGUUCUGGAUUGUAAAGAGAACUUACUUUUUCCACUUGCCUGUAAGUCUUUGUCCACAAGUUAAAAACAUACACAGUGCUAAGGAAUGAUCAUAACUGAAACAUUUCAAGAACUAUUAGCAGAGCAUGUAUAUUGAGGAUGGGGAAGUUAGCUUUAAAAGAGAAUGCUCAGUCAGUGACAUUAGGAAAAUAAUGACUGAAGCAAUCUCUUGCGGUCGCACUAGUGUGGAAUUCUCGGGUGUCAAGG

What follows are binders tested against TDP-43 (Homo sapiens, UniProt Q13148 1-414) (assay: RNA Bind-n-Seq with designed 260-mer pool; 25 mM Tris-HCl, 150 mM KCl, 3 mM MgCl2, BSA (printed 500 mg/mL), 20 units/mL SUPERase IN; pH not stated; 500 nM RNA pool, 1 h, 4 C; TDP-43 5, 50, 500 nM; high values mean tight binding). Settings: protein: recombinant; tags: SBP (GST cleaved off with PreScission; pGEX-GST-SBP).
In short: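 Binding (R) is the ratio of each oligo's mapped-read-normalized abundance in the bound fraction to its abundance in the input. To obtain it, SBP-tagged recombinant TDP-43 (5, 50 or 500 nM) on streptavidin beads was incubated with 500 nM of an in vitro-transcribed 260-nt 3′ UTR oligo pool for 1 h at 4 °C in 25 mM Tris-HCl, 150 mM KCl, 3 mM MgCl2, BSA and SUPERase IN. The RNA retained after washing was released with biotin, then reverse transcribed, amplified by PCR and sequenced.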

TDP-43, sequence (Q13148 whole entry): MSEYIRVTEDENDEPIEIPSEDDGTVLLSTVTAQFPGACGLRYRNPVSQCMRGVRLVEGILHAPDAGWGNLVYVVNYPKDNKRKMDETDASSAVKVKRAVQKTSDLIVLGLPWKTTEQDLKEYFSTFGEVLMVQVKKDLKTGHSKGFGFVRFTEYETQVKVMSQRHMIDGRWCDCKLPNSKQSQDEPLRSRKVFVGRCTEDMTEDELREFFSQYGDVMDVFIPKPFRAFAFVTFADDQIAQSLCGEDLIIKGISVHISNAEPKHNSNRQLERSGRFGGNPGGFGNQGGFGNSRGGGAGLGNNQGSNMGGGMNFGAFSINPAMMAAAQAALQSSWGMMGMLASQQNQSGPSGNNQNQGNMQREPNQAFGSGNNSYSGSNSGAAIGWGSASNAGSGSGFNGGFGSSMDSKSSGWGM

Row | Binder | binding signal
1 | B1 | 3.59 R (bound/input frequency ratio)
2 | B2 | 0.458 R (bound/input frequency ratio)
3 | B3 | 0.881 R (bound/input frequency ratio)
4 | B4 | 1.57 R (bound/input frequency ratio)
5 | B5 | 0.533 R (bound/input frequency ratio)
6 | B6 | 0.716 R (bound/input frequency ratio)
7 | B7 | 1.62 R (bound/input frequency ratio)
8 | B8 | 0.484 R (bound/input frequency ratio)
9 | B9 | 0.356 R (bound/input frequency ratio)
10 | B10 | 0.157 R (bound/input frequency ratio)
